For one assay, the target named is Albumin (Bos taurus) (UniProt P02769). In words: compounds binding labelled BSA control protein – biochemical, small-molecule microarray, Alexa647 label, 635/667 nm fluorescence, artefact control for SMM control protein annotation, profiling panel (AID 1118).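 Note: score merges 667 nm emission intensity and signal-to-noise per printed compound spot.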 To be noted: BSA-A647 binding, fluorescence 635 nm, higher = more signal.
Assay [1] is described as follows: probe aXIP binding to arrayed compounds – biochemical, NeuroSMM set, 635/667 nm fluorescence, primary screen (AID 1119).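 Note: probe is the protein aXip251-270 applied at 1 µg/mL to compound-printed slides; binding of probe to printed compounds measured as 667 nm fluorescence plus signal to noise.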 The settings on record: small-molecule microarray, higher = more signal, called active from +8 up or from −8 down.
The nature of assay [2]: probe aNOTCH3 binding on compound microarray – biochemical, small-molecule microarray, 635/667 nm fluorescence, primary screen (AID 1120).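 Note: probe is a biotin-tagged antibody raised against NOTCH3 rather than NOTCH3 protein; score merges spot fluorescence near 667 nm with spot signal to noise.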 The settings on record: higher = more signal.
Assay [3] can be described thus: probe aNOTCH2 binding on compound microarray – biochemical, small-molecule microarray, 635/667 nm fluorescence, primary screen (AID 1121).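 Note: score merges feature fluorescence read at 667 nm with its signal to noise.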 To be noted: higher = more signal.
Assay [4] addresses Carbonic anhydrase 2 (Homo sapiens) (UniProt P00918). The assay is described as follows: compounds binding carbonic anhydrase 2 – biochemical, small-molecule microarray, Alexa647-labelled CAII, profiling panel (AID 1122). The settings on record: CAII-A647 binding fluorescence, higher = more signal.
Assay [5] is described as follows: COS7 lysate on small-molecule microarray, probe aHis, 635 nm (AID 1123).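 Note: z-score combines 667nm fluorescence intensity with signal-to-noise per printed compound spot.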 To be noted: COS7 cell lysate, fluorescence, higher = more signal.
Assay [6] can be described thus: probe aLAP1 signal on lysate-treated microarray – cell lysate, small-molecule microarray, COS7 lysate, primary screen (AID 1124).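 Note: lysate comes from COS7 cells expressing LAP1 and is applied at 0.3 µg/mL; score merges spot fluorescence near 667 nm with signal-to-noise over triplicate slides.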 To be noted: probe aLAP1, fluorescence, higher = more signal.
The next assay has as its system Sam68 (KHDRBS1). In words: compounds binding KHDRBS1 protein – biochemical, small-molecule microarray, 635 nm fluorescence, primary screen (AID 1125).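 Note: score merges 667 nm channel intensity with signal to noise over triplicate slides.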 To be noted: higher = more signal.
Assay [7] relates to Chordin-like protein 2 (CHRDL2). In words: compounds binding chordin-like 2 – biochemical, small-molecule microarray, 635 nm fluorescence, primary screen (AID 1126).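 Note: printed compound slides probed with Chrdl2 protein at 4 µg/mL for 1 h at 4 C; score merges 667 nm emission intensity with signal to noise over three replicate slides.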 To be noted: fluorescence 635 nm, higher = more signal.
Assay [8] addresses Concanavalin-A (Canavalia ensiformis) (UniProt P02866). In words: compounds binding concanavalin A lectin – biochemical, small-molecule microarray, Alexa647 label, 635 nm, artefact control for SMM control protein annotation, primary screen (AID 1127).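 Note: z combines 667 nm emission intensity with signal-to-noise across three replicate slides.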 To be noted: ConA-A647 binding fluorescence, higher = more signal.

Activity calls are given as the source filed them.

Concanavalin-A (Canavalia ensiformis), sequence (P02866 whole entry, looked up): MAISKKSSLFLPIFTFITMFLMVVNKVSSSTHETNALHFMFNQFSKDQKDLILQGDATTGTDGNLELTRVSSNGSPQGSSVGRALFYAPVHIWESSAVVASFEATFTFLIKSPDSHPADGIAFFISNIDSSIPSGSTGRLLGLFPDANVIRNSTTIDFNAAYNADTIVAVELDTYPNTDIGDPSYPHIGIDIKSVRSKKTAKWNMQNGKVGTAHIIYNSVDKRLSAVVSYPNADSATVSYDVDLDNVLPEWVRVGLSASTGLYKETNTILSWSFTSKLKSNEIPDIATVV
Albumin (Bos taurus), sequence (P02769 whole entry, looked up): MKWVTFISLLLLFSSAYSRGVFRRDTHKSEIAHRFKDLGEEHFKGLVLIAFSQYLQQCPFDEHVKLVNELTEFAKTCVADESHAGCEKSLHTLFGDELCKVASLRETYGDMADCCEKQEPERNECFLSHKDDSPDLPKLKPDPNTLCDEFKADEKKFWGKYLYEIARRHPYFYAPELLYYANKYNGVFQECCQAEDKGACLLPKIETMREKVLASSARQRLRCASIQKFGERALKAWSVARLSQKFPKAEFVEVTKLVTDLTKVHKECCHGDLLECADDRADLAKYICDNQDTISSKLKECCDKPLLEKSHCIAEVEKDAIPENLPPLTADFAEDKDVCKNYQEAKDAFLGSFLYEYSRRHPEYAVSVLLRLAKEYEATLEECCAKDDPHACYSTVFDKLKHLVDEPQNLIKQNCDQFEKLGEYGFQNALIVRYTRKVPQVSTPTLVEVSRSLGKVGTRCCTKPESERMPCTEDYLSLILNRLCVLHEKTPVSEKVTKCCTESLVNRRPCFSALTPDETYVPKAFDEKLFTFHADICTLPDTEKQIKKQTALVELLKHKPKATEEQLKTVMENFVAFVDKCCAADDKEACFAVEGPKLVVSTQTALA

On to `COc1ccc(O[C@H]2C=C[C@@H](c3ccccc3)O[C@@H]2COC(=O)CCC(C)=NOC[C@@H](C)[C@H](OCc2ccccc2)C(C)C)cc1`, for which the composite z-score is -0.874 in the assay with Albumin (Bos taurus); -0.155 in assay [2]; -0.157 in assay [3]; -0.608 in assay [4]; -0.52 in assay [5]; -0.212 in [6]. The composite z-score with Sam68 (KHDRBS1) was -1.03; in assay [7], -0.522; in [8], -2.04. In assay [1], the composite Z-score is 0.289 (inactive).
Consider `Cc1ccc(S[C@]2(C(=O)NCC(F)(F)F)CC(=O)N(Cc3ccccc3Cl)[C@@H]2c2ccc(CO)cc2I)cc1`, for which the composite z-score with Albumin (Bos taurus) was -0.937; in assay [2] it was -0.133; in [3], -0.134; in assay [4] it was 0.796; in [5], 1.56; in [6], -0.49. The composite z-score was 0.0712 in the assay with Sam68 (KHDRBS1), -1.04 in assay [7] and -0.275 in [8]. The composite Z-score in [1] was 0.0162 (inactive).
On to `N#Cc1ccc(NN2C(C(O)c3cc(C(F)(F)F)cc(C(F)(F)F)c3)C=CC3C(=O)N(c4ccccc4)C(=O)C32)cc1` (stereo not given), for which the composite z-score stood at 0.996 with Albumin (Bos taurus); 0.425 in assay [2]; 0.0388 in assay [3]; 0.612 in assay [4]; 2.82 in assay [5]; 0.557 in [6]. In addition, the composite z-score with Sam68 (KHDRBS1) is 1.33; in assay [7] it was -0.904; in assay [8], 1.19. Besides, the composite Z-score in assay [1] is 0.239 (inactive).
As to `[N-]=[N+]=NCc1ccccc1[C@@H]1OC(c2ccc(OCCCO)cc2)=N[C@]1(Cc1ccccc1)C(=O)N1CCOCC1`, the composite z-score with Albumin (Bos taurus) was determined as 0.923; in assay [2], 0.387; in [3], 0.34; in assay [4] it was 0.514; in assay [5], 3.06; in assay [6] it was 0.827. Moreover, the composite z-score with Sam68 (KHDRBS1) stood at 1.32; in [7] it was 0.766; in assay [8], 1.16. For the same compound, the composite Z-score in assay [1] is 0.0976 (inactive).
On to `CC(=O)OC[C@H]1O[C@H](CC=NOC[C@@H](C)[C@H](OCc2ccccc2)C(C)C)C=C[C@@H]1OC(C)=O`, for which the composite z-score in the assay with Albumin (Bos taurus) was -0.428; in assay [2] it was -0.0773; in [3] it was -0.11; in assay [4] it was -0.253; in assay [5] it was 0.043; in [6] it was -0.223. Also, the composite z-score in the assay on Sam68 (KHDRBS1) is 0.377; in assay [7], 0.186; in assay [8], -0.182. In assay [1], the composite Z-score is 0.156 (inactive).
Regarding `O=C1[C@H]2[C@H]3[C@H](O)[C@H](O)CC(=NOCc4ccccc4)[C@@H]3CC[C@H]2C(=O)N1Cc1ccccc1`, the composite z-score was 0.55 in the assay with Albumin (Bos taurus); -0.0043 in assay [2]; -0.14 in [3]; 0.251 in assay [4]; -0.256 in assay [5]; -0.355 in assay [6]. The composite z-score in the assay with Sam68 (KHDRBS1) was 0.598; in assay [7], 0.417; in assay [8], -0.0677. Also, in [1], the composite Z-score was -0.119 (inactive).
For the compound `CC(C)NC(=O)[C@@]1(c2ccc([N+](=O)[O-])cc2)CC(=O)N(CC23CC4CC(CC(C4)C2)C3)[C@@H]1c1ccc(CO)cc1I`, the composite z-score with Albumin (Bos taurus) was -0.0212; in [2], 0.299; in [3], 0.23; in [4], 0.241; in [5], 0.997; in assay [6] it was 1.04. Besides, the composite z-score was 1.27 in the assay with Sam68 (KHDRBS1), 0.111 in assay [7] and 0.93 in assay [8]. For the same compound, the composite Z-score in assay [1] was 0.567 (inactive).
With `C=CCN1C(=O)[C@]2(O[C@H](CCn3cc(CCO)nn3)[C@@H]([Si](C)(C)c3ccc(OC)cc3)[C@@H]2C)c2cc(N3CCOC3=O)ccc21`, the composite z-score with Albumin (Bos taurus) is 0.617; in assay [2] it was -0.161; in assay [3], -0.104; in assay [4] it was 0.368; in [5], 1.88; in [6], 1.21. In addition, the composite z-score with Sam68 (KHDRBS1) was 0.448; in [7] it was -0.34; in [8], 1.13. The composite Z-score in assay [1] was -0.217 (inactive).
On to `CCOC(=O)NN=C1C[C@@H](O)[C@@H](O)[C@@H]2[C@@H]3C(=O)N(CC)C(=O)[C@@H]3CC[C@@H]12`, for which the composite z-score in the assay with Albumin (Bos taurus) is 0.338; in assay [2], -0.0864; in [3], -0.125; in assay [4], 0.735; in assay [5], 0.472; in assay [6], -0.0313. For the same compound, the composite z-score came out at 0.976 in the assay with Sam68 (KHDRBS1), 0.0151 in [7] and 0.481 in [8]. Besides, in [1], the composite Z-score is 0.112 (inactive).
As for `CCOC(=O)[C@H](Cc1ccccc1)NC(=O)CCC1CC(OC(=O)NCCc2ccc(F)cc2)CC2(CCCC(COC(=O)NCC(c3ccccc3)c3ccccc3)O2)O1` (stereo not given in full), the composite z-score with Albumin (Bos taurus) is 0.641; in assay [2], -0.0893; in assay [3] it was -0.037; in assay [4], 0.16; in assay [5] it was 1.04; in [6] it was 0.0435. The composite z-score in the assay on Sam68 (KHDRBS1) worked out at 1.32; in assay [7], 0.227; in assay [8] it was 0.992. For the same compound, the composite Z-score in assay [1] is 0.066 (inactive).
With `CN(C)C(=O)[C@@]1(Cc2ccccc2)N=C(c2ccc(OCCCO)cc2)O[C@H]1c1ccccc1CN=[N+]=[N-]`, the composite z-score with Albumin (Bos taurus) came to 0.968; in assay [2] it was 0.329; in [3], 0.319; in assay [4] it was 0.587; in [5], 2.49; in assay [6] it was 0.797. Further, the values for the composite z-score (in the assay with Sam68 (KHDRBS1); in assay [7]; in [8]) were 1.29, -0.25 and 1.14, respectively. Also, the composite Z-score in [1] is 1.29 (inactive).
Regarding `CC1CC/C=C\[C@H]2OC34C=CCN(Cn5nnc6ccccc65)C(=O)[C@H]3N(CCO)C(=O)[C@@H]4C2C(=O)O1` (stereo not given in full), the composite z-score in the assay with Albumin (Bos taurus) is 1.13; in assay [2], -0.319; in [3], -0.15; in assay [4], 0.942; in assay [5] it was 2.59; in [6], 1.06. Also, the composite z-score in the assay with Sam68 (KHDRBS1) is 0.0381; in assay [7] it was -1.62; in assay [8], -0.903. In addition, the composite Z-score in assay [1] was 1.12 (inactive).
For the compound `CCOC(=O)CCN1C(=O)[C@H]2[C@H]3[C@H](O)[C@H](O)CC(=NNC(=O)OCc4ccc(OC)cc4)[C@@H]3CC[C@H]2C1=O`, the composite z-score with Albumin (Bos taurus) is 0.0708; in assay [2], -0.153; in [3], -0.104; in assay [4], 0.244; in assay [5] it was 1.31; in [6], -0.239. Besides, the composite z-score in the assay with Sam68 (KHDRBS1) turned out to be 0.427; in assay [7], 0.388; in assay [8], 1.09. Moreover, the composite Z-score in assay [1] was 0.101 (inactive).
Regarding `COC(=O)C1=CCC(c2cccc(Cl)c2)O1` (stereo not given), the composite z-score is 0.431 with Albumin (Bos taurus); -0.112 in assay [2]; -0.0907 in assay [3]; 0.483 in assay [4]; -0.21 in [5]; -0.201 in assay [6]. Also, the composite z-score in the assay on Sam68 (KHDRBS1) is 0.137; in assay [7], -0.667; in assay [8], 0.247. In [1], the composite Z-score was 0.0018 (inactive).
With `CC(CCC(=O)OC[C@H]1O[C@H](C#Cc2ccccc2)C=C[C@@H]1Oc1ccc(C)cc1)=NOC[C@@H](O)[C@H]1O[C@@H]2OC(C)(C)O[C@@H]2[C@H]1O`, the composite z-score was -0.326 with Albumin (Bos taurus); -0.2 in assay [2]; -0.187 in assay [3]; -0.023 in assay [4]; -0.282 in assay [5]; 0.137 in assay [6]. The composite z-score with Sam68 (KHDRBS1) is 0.14; in assay [7], -0.532; in assay [8], -0.614. In [1], the composite Z-score is -0.404 (inactive).
For `COC(=O)[C@@]1(Cc2ccc(F)cc2)[C@@H]2C(=CC(=O)[C@H]2CC(=O)C(=O)N(C)C)CN1C(=O)c1ccccc1`, the composite z-score with Albumin (Bos taurus) turned out to be 0.979; in assay [2], 0.476; in assay [3], 0.308; in [4], 0.785; in [5], 3.01; in assay [6] it was 0.663. The composite z-score in the assay with Sam68 (KHDRBS1) was found to be 1.21; in assay [7], 0.13; in assay [8], 1.16. Moreover, the composite Z-score in assay [1] was -1.12 (inactive).
On to `O=C(NN=C1C[C@@H](O)[C@@H](O)[C@@H]2[C@@H]3C(=O)N(c4ccc(F)cc4F)C(=O)[C@@H]3CC[C@@H]12)OCc1ccccc1`, for which the composite z-score is 0.458 with Albumin (Bos taurus); 0.0952 in assay [2]; -0.123 in assay [3]; 0.129 in assay [4]; 0.229 in [5]; 0.3 in assay [6]. In addition, the composite z-score in the assay on Sam68 (KHDRBS1) is 0.661; in assay [7], 0.272; in [8], 0.247. The composite Z-score in assay [1] was -0.662 (inactive).

The values are drawn from PubChem BioAssay.
